# TrxR1 substrate – substrates of rat thioredoxin reductase 1. O89049. purified TrxR1 substrate turnover, NADPH consumption readout. Potency, µM (top dose mostly 114 µM), inactives show at the highest dose activity change, negative = substrate turnover. actives 0.01% (n = 390,000). AID 588456; also: potency is read from the fitted curve at half-maximal effect; nearly all actives have a fitted effect of over 50% in size
# Target sequence (O89049 whole entry, looked up): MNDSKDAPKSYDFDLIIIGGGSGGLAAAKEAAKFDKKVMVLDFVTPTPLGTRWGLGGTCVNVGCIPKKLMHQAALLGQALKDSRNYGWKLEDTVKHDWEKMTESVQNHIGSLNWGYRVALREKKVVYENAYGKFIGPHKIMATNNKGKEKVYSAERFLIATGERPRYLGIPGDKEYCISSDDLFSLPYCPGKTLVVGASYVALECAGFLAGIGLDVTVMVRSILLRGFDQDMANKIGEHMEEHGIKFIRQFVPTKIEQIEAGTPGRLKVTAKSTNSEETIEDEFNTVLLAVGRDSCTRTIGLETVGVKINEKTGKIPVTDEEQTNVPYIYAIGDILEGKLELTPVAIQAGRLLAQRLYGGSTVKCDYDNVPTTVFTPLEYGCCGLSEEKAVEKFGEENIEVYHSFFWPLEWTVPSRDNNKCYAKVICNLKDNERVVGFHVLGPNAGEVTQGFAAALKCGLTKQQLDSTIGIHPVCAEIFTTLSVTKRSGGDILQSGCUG
#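 Rat TrxR1, dispensed at 90 nM, was prereduced with 400 uM NADPH (final) for 5 min at ~22 deg C, then incubated with compound 15 min before 400 uM selenite. A first-read NADPH fluorescence drop versus no-compound background flagged substrates.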
# Gal4-VP16 FLuc – counter-screen for ROR gamma inhibitors: Gal4-VP16 reporter. actives 3.5% (n = 310,000). Potency, µM (series often up to 53.6 µM), for inactives: top-dose activity, negative = inhibition, hits mostly inhibitors. AID 2546. Drosophila S2 Gal4-VP16 UAS-luciferase, luminescence, 20 h;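 also: Gal4-VP16 expression switched on by copper sulfate through the metallothionein promoter; potency is read from the fitted curve at half-maximal effect; nearly all actives have a fitted effect of over 50% in size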
# FBPA coupling cs – coupling enzyme interference in Giardia aldolase counter-screen | coupling enzyme system counterscreen, AmpLite Red fluorescence | activity change, negative = inhibition, % at 58.2 µM, hits read low | actives 0.67% (n = 290,000); in the data active = activity change below about -30%
#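 Activity here indicates interference with the coupling reaction, not aldolase inhibition. Compounds at 57.5 uM final met coupling enzymes for 10 min at RT; substrate and AmpLite Red detection followed, with a 525/598 nm fluorescence read after 20 min.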
# rTrxR1 inhibitor – inhibitors of rat thioredoxin reductase 1; O89049; recombinant rTrxR1, NADPH fluorescence consumption, selenite substrate; Potency, µM (top dose mostly 114 µM), for the others: at the top dose activity change, negative = inhibition, most hits filed as inhibitors; actives 1% (n = 390,000); AID 588453; also: potency is read from the fitted curve at half-maximal effect; nearly all actives have a fitted effect of over 65% in size
#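 Rat TrxR1 (90 nM in the dispensed reagent) was pre-reduced with 400 uM NADPH for 5 min at room temperature, then incubated with compound for 15 min. After 400 uM selenite was added, NADPH fluorescence (Ex 340/Em 450 nm) was followed for 8 min.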
# GALK inhibitor – blocks human galactokinase activity | actives 0.007% (n = 270,000) | Potency, µM (highest dose often 57.5 µM), without a hit: top-dose activity change, negative = inhibition, hits mostly inhibitors | AID 1868 | Purified GALK, Kinase-Glo residual ATP luminescence; also: potency is read from the fitted curve at half-maximal effect
#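 ATP-depletion format; final 35 uM ATP, 100 uM D-galactose, 5 nM enzyme; pH 8.0 HEPES/Mg2+ buffer; 60 min RT; luminescence read 10 min after detection reagent.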
# RORg inh – ROR gamma (mouse) transcription inhibition; Drosophila S2 Gal4-RORgamma UAS-luciferase reporter, 20 h; Potency, µM (titrated, usually from 53.6 µM), inactives show at the top dose activity change, negative = inhibition, actives largely listed as inhibitors; actives 5.4% (n = 310,000); also: potency is read from the fitted curve at half-maximal effect; nearly all actives have a fitted effect of over 60% in size
#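 Drosophila Schneider cells stably carrying a metallothionein-driven Gal4 DBD–ROR gamma fusion and a UAS-Photinus luciferase reporter were exposed to compound for 1 hr, then induced with copper sulfate (700 uM final) for 20 hr at ambient temperature before luminescence reading.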
# An asterisk follows results filed as active; ? = inconclusive; . = no result shown; [ ] = remark or other dose. This is a sample that favours compounds with a hit; in the whole collection about 5.9% have one here. Unless noted, calls follow the shape of the dose curve; as a rule, active = well fitted curve in the direction sought with a large enough effect; inconclusive = small, poorly fitted or top-dose-only effect, or another doubt; inactive = no such curve, though single readings can be large; an effect the other way counts as inactive or inconclusive. % is scaled to controls: 0 for no effect and ±100 for the full control effect.
SMILES,TrxR1 substrate,Gal4-VP16 FLuc,FBPA coupling cs,rTrxR1 inhibitor,GALK inhibitor,RORg inh
CCOC(=O)c1sc2ncn(/N=C/c3ccccn3)c(=O)c2c1C,.,-5.8%,-0.9,.,3.8%,-5.0%
CCN(CC)c1ccc(/C=N/Nc2nc3ccccc3[nH]2)cc1,0.8%,3.98µM*,-1.5,9.1%,0.7%,3.16µM*
C/C(=C\C(=O)c1ccc(Cl)cc1Cl)N(C)C,-12.5%,?,2.6,?,13.6%,15.8µM*
CCN(c1ccccc1)S(=O)(=O)c1ccc(NC(=O)c2cc(=O)c3ccccc3o2)cc1,4.7%,.,.,11.8%,.,.
CC(C)Cc1nc(N2CCN(C(=O)c3ccccc3)CC2)c(C#N)c2c1CCC2,19.0%,39.8µM*,-0.6,-13.1%,-0.5%,35.5µM*
Cc1ccc(Cc2nc3ccccc3[nH]2)cc1,13.9%[57.1 µM],-2.1%,1.1,7.7%[57.1 µM],1.8%,0.9%
NC(=S)NNC(=O)c1ccccc1,7.7%[57.1 µM],22.4µM*,.,-13.6%[57.1 µM],-4.3%,2.82µM*
CCCN(CCC)c1nc(-c2ccccn2)nc2ccccc12,0.3%,5.01µM*,-5.2,1.5%,.,3.55µM*
COc1cccc(NC(=O)Cc2nnc(SCCOc3ccccc3)n2C)c1,6.5%[57.1 µM],4.5%,7.5,10.1%[57.1 µM],0.3%,7.0%
Cc1cc(Cl)ccc1NC(=S)NCCc1ccc(Cl)cc1,-3.0%,5.01µM*,1.8,13.9%,0.0%,6.31µM*
Cc1cc(C)c(NC(=S)N(C)C)cc1C,5.3%,-27.7%,2.2,22.8%,1.6%,7.94µM*
C=CCNc1oc(-c2ccco2)nc1S(=O)(=O)c1ccccc1,1.7%,0.3%,3.1,44.7µM*,-6.5%,39.8%
COC(=O)c1ccc(NC(=O)C[n+]2ccccc2)cc1,2.1%,-2.5%,0.5,31.9%,0.0%,13.8%
O=C(Nc1cccc(Oc2ccc(C(=O)O)c(C(=O)O)c2)c1)c1ccc(-c2ccccc2)cc1,3.4%,?,16.4,?,?,?
Cc1ccc2oc(=O)c(/C=C(\O)C(C)(C)C)nc2c1,-0.7%,-21.1%,2.8,-1.7%,11.5%,5.01µM*
CCCOC(=S)Nc1ccccc1,-6.3%,-20.3%,4.1,-4.5%,1.4%,11.2µM*
CCc1nnc(N/N=C/c2ccccc2Cl)n1N,1.2%,?,-15.4,26.6%,2.5%,?
CCC/C=N/NC(=O)c1cc(Br)ccc1O,12.9%,?,-0.7,-3.3%,.,11.2µM*
Cc1ccc(S(=O)(=O)N2CCC(Oc3cccc(C(F)(F)F)c3)CC2)cc1,3.6%[57.1 µM],0.1%,0.6,33.1%,-0.2%,17.1%
Cc1ccc(-c2oc3ccccc3c(=O)c2OCC(=O)O)cc1,3.3%,4.1%,2.4,-0.1%,-0.2%,-0.1%
CCOC(=O)c1sc(C)c2c(=O)n(CC(=O)c3ccc(Br)cc3)nnc12,0.6%[57.1 µM],-18.4%,1.0,23.4%[57.1 µM],1.6%,19.1%
Cc1ccc(S(=O)(=O)Nc2cccc(-c3ccc(N4CCCCCC4)nn3)c2)c(C)c1,1.5%[57.1 µM],-7.3%,.,19.2%[57.1 µM],0.9%,26.9%
O=C(Nc1ccc(Cc2ccncc2)cc1)c1ccc(Cl)c([N+](=O)[O-])c1,-7.0%,-5.9%,-36.1*,16.6%[57.1 µM],-1.0%,20.8%
Cc1ccc(C(=O)N/C(=C\c2cn(C)c3ccccc23)C(=O)NCCCN2CCOCC2)cc1,-7.2%,-3.6%,.,0.0%,5.0%,2.3%
O=C(Nc1nc(-c2ccccn2)cs1)C1CCCC1,11.9%[57.1 µM],?,0.8,18.7%[57.1 µM],2.9%,8.91µM*
SMILES,TrxR1 substrate,Gal4-VP16 FLuc,FBPA coupling cs,rTrxR1 inhibitor,GALK inhibitor,RORg inh
COC(=O)N/N=C\c1cc(Br)ccc1OCc1ccccc1,-8.6%,7.3%,-4.1,-6.1%,-1.7%,?
O=C(O)c1ccc(C2Nc3ccccc3-c3nnc(SCc4ccc(Cl)cc4)nc3O2)cc1 (stereo not drawn),0.9%,.,.,13.1%,.,.
O=C1C=C(NC2=CC3OC(c4ccccc4)OCC3OC2=O)CCC1 (stereo not drawn),-11.8%,10µM*,0.9,8.91µM*,-0.1%,10µM*
Cc1ccccc1/C=N\NC(=O)c1ccc(Cn2cccn2)o1,9.8%[57.1 µM],-2.8%,0.2,9.7%[57.1 µM],2.2%,30.5%
O=S(c1ccc2ccccc2c1)c1cnns1 (stereo not drawn),3.0%,?,-0.9,?,-1.2%,11.2µM*
Cc1ccccc1Cc1c(C)nc2c(-c3ccccc3)c(C)[nH]n2c1=O,1.2%,.,.,22.7%,.,.
Cc1ccc(-n2ccc(=O)c(-c3ccnc(SCc4cccc(Cl)c4)n3)n2)cc1,5.1%[57.1 µM],-9.0%,0.2,3.5%[57.1 µM],1.5%,0.282µM*
Cc1cc(Cl)ccc1NC(=O)C(=O)NCc1ccco1,-3.0%,.,.,-13.6%,.,.
O=C(CCl)Nc1nc(-c2ccco2)c(-c2ccco2)s1,-2.3%,?,-4.3,12.6µM*,-7.6%,?
O=S(=O)(Nc1ccc(O)c(Sc2nc3ccccc3s2)c1)c1ccc(F)cc1,-3.3%,?,-0.2,6.5%,-0.5%,88.0%
CC(C)Cc1nc2sc3c(c2c(=O)n1N)CC(C(C)C)OC3 (stereo not drawn),-0.8%,1.2%,1.3,9.8%,5.7%,-5.8%
CC(C)=CC(=O)Nc1ccc(S(=O)(=O)Nc2onc(C)c2C)cc1,7.0%[57.1 µM],-7.9%,10.7,8.9%[57.1 µM],8.2%,-22.4%
CN(C)C1=NCC(CSC(=N)N)S1 (stereo not drawn),0.2%,4.2%[10 µM],0.0,23.4%,4.3%,-10.6%
CCCCN(C(=O)NC(=O)C1=C(N2CCOCC2)/C(=C/c2ccccc2)CC1)S(C)(=O)=O,112.1%,13.9%,3.0,14.1µM*,1.0%,29.2%
Cc1cccc(/C=N/n2c(COc3ccccc3)n[nH]c2=S)c1,-7.1%,?,-0.2,-16.5%,2.5%,7.08µM*
COc1ccc(OC)c(/C=C/c2ccc3cccc(O)c3n2)c1,.,4.47µM*,-7.3,.,1.7%,2.51µM*
c1ccc(-c2nc(N3CCCCCC3)c3ccccc3n2)nc1,4.4%[57.1 µM],2.51µM*,-1.3,8.1%[57.1 µM],2.6%,1.12µM*
C[C@@H](C(=O)Nc1ccc2ccccc2c1)[C@@H]1C[C@@]1(C)[C@@H](NC(=O)OCc1ccccc1)c1ccccc1,-2.4%,-5.7%,-0.5,18.6%,.,12.1%
O=C(NC1CCCCCC1)C(=S)NCCc1ccccc1,-4.3%,3.8%,-3.7,-15.7%,-1.2%,41.2%
Cc1ccc2nc(-c3cc(N)cc(N)c3)oc2c1,16.3%[57.1 µM],?,-6.8,10.0%[57.1 µM],0.4%,2.82µM*
S=c1[nH]ncn2c1cc1oc3ccccc3c12,4.8%[57.1 µM],-17.8%,2.3,8.7%[57.1 µM],13.0%,2.51µM*

# Assay outcomes (PubChem BioAssay)
